Pf growth 48h: Primary qHTS for delayed death inhibitors of the malarial parasite plastid, 48 hour incubation | P. falciparum luciferase growth in erythrocytes, 48 h | Potency, µM (series often up to 28.7 µM), without a hit: at the highest dose activity change, negative = inhibition, usual class: inhibitors | hit rate 5.9% among 310,000; also: potency is read from the fitted curve at half-maximal effect; % is scaled to controls: 0 for no effect and ±100 for the full control effect
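A one-generation exposure of luciferase-tagged malaria parasites in RPMI 1640/Albumax erythrocyte culture, 37 C and 5% CO2. Inhibition is inferred from decreased luminescence after adding detection reagent.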
Cycloheximide cs: Cycloheximide Counterscreen for Small Molecule Inhibitors of Shiga Toxin; max response, %; cell reporter, cycloheximide protein synthesis inhibition counterscreen; hit rate 12% among 300,000; in the data active = max response mostly above about 13%, no sharp cut-off; inactive = mostly below about 14%; also: read at 38.3 µM for the half of the compounds with a filed dose; 0% is about no effect
Shiga toxin inh: A qHTS for Small Molecule Inhibitors of Shiga Toxin; Vero cells, Shiga toxin protein synthesis inhibition reporter; inhibition, % at 38.7 µM; hit rate 9.2% among 290,000; AID 2315, 2010; in the data active = inhibition mostly above about 28%, no sharp cut-off; inactive = mostly below about 43%; also: 0% is about no effect
Pf growth 96h: Primary qHTS for delayed death inhibitors of the malarial parasite plastid, 96 hour incubation; P. falciparum luciferase reporter growth, 96 h; Potency, µM (doses to about 28.7 µM), without a hit: at the top dose activity change, negative = inhibition, most hits filed as inhibitors; hit rate 6.9% among 320,000; also: potency is read from the fitted curve at half-maximal effect; % is scaled to controls: 0 for no effect and ±100 for the full control effect
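Delayed-death screen, second-generation endpoint: infected erythrocytes, 2% hematocrit, 0.05% parasitemia final; 96 hours at 37 C, 5% CO2; luciferase detection reagent; luminescence decrease equals reduced growth.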
HCMV antiviral: qHTS Assay for inhibitors of the human cytomegalovirus (HCMV) | HFF cells, HCMV-luciferase reporter, 72 h; hits give low values | activity change, negative = inhibition, % at 57.5 µM | hit rate 4.5% among 410,000 | AID 1259415, 2018; in the data active = activity change below about -60%; inconclusive = no clear call, values can overlap the other calls; inactive = above about -39%; also: % is scaled to controls: 0 for no effect and ±100 for the full control effect
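Two-dose cell screen: HFF monolayers treated with compounds and infected with luciferase-expressing HCMV at 1 PFU/cell, 72 h at 37C, then lysed for luciferase measurement.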
* hit, by the source's call; u = inconclusive; x = not tested or not shown; [ ] = another dose, or the depositor's remark. An excerpt weighted towards active compounds, which were near 20% of everything screened. Unless noted, calls follow the shape of the dose curve; as a rule, active = well fitted inhibition curve with a large enough effect; inconclusive = small, poorly fitted or top-dose-only effect, or another doubt; inactive = no such curve, though single readings can be large or run the other way.

SMILES | Pf growth 48h | Cycloheximide cs | Shiga toxin inh | Pf growth 96h | HCMV antiviral
COc1ccc2oc(=O)c(C(=O)NCc3ccccc3)cc2c1 | -1% | -4 | -2 | u | -13
CCOC(=O)c1cc(CC)sc1/N=C/C1C(=O)CCCC1=O | 4% | -1 | 6 | 68% | -22
CCSc1nnc(NC(=O)c2ccc(C)o2)s1 | 89% | 27* | 33* | x | 20
CCCc1cc(=O)oc2cc(C)cc(OC(C)C(=O)NCC3CCC(C(=O)O)CC3)c12 (stereo not drawn) | 0% | -1 | -1 | u | 6
O=C(NCc1ccc2c(c1)OCO2)c1cc(-c2ccccn2)nc2ccccc12 | 191% | 14 | -10 | u | -19
COc1cc(/C=N/Nc2nc(C)cc(=O)[nH]2)cc(OC)c1O | 5% | -3 | -3 | -14% | 17
CNC(=O)c1c(Cl)cnn1-c1ccc(C)cc1 | 71% | 21* | 55* | 221% | -30
CCCCCCCCCCCCCCCC[N+](C)(C)CC | 3.3µM* | x | x | 2.6µM* | -96*
Cn1c(-n2c(CCCN3C(=O)c4ccccc4C3=O)nc3ccccc3c2=O)nc2ccccc21 | -3% | -4 | 32 | 8% | 57
Cc1ccc2c(c1)nnn2C1CCN(S(=O)(=O)c2ccc(C(=O)O)cc2)CC1 | -7% | -3 | -3 | -7% | -67*
O=[N+]([O-])c1ccc(N2CCc3ccccc3C2)nc1 | 5% | 28* | 54* | 6% | -9
CCCC[C@H]1COCCS(=O)(=O)N1Cc1ccc(Br)cc1 | u | -4 | -3 | u | -32
CCn1c(COc2ccc(C)cc2)nc2ccccc21 | 72% | 44* | 79* | 45% | u
Oc1ccccc1Oc1c(F)c(F)nc(N2CCCC2)c1F | u | -3 | -3 | u | -13
COc1ccc(C(CC(=O)Nc2nccs2)n2cccc2)cc1 (stereo not drawn) | 113% | 31* | 150* | 0% | 155
COc1ccc(CCNCC(O)c2ccccc2)cc1 (stereo not drawn) | 9.3µM* | -2 | -1 | u | -7
Cc1ccc(CNCC(O)(c2ccccc2)c2ccc(Cl)cc2)cc1 (stereo not drawn) | 0.83µM* | -1 | 9 | 1.7µM* | 0
Cc1c(NC(=O)c2c(N)sc3c2CCCC3)c(=O)n(-c2ccccc2)n1C | -18% | -2 | -5 | -5% | -18
Cc1cccc(Cn2c(=O)n(CCCCC(=O)NCc3ccc4c(c3)OCO4)c(=O)c3ccccc32)c1 | x | x | x | x | -7
CC1CCCN(c2nc(-c3ccccc3O)nc3ccccc23)C1 (stereo not drawn) | x | x | x | x | 15
CC(=O)N1c2ccc(S(=O)(=O)N3CCN(c4cccc(Cl)c4)CC3)cc2CC1C (stereo not drawn) | x | x | x | x | 8
CCOc1ccc(N2C(=O)CC(N(CCc3ccc(OC)cc3)C(=O)c3cccc(F)c3)C2=O)cc1 (stereo not drawn) | -6% | 2 | -6 | -19% | -39
COc1cccc(Nc2nc3ccc(C)cc3nc2-n2nc(C)cc2C)c1 | x | x | x | x | 20
CC(=O)c1ccc(-n2cc(-c3ccc(C(C)(C)C)cc3)[n+]3c2SCCC3)cc1 | u | -5 | -19 | u | -98*
Cc1cccc(NC(=O)c2cc(=O)c3ccccc3o2)c1 | 22% | 24* | 27 | -19% | 31
SMILES | Pf growth 48h | Cycloheximide cs | Shiga toxin inh | Pf growth 96h | HCMV antiviral
COc1ccc(NC(=O)CCNS(=O)(=O)c2ccc3c(c2)CCCC(=O)N3)cc1 | x | x | x | x | -11
Cc1ccc(NC(=O)C2CCN(c3nn4c(=O)cc(C)nc4s3)CC2)cc1 | x | x | x | x | -7
O=C(Nc1ccc2ccccc2c1)c1cnccn1 | 223% | 29* | 85* | 0% | 104
CN(C)c1ccc(NC(=O)Cc2ccccc2)c2ccccc12 | -1% | 15* | 33 | -1% | -30
CC(C)(C)c1ccc(NC(=S)NCc2cccs2)cc1 | x | 23* | 54 | u | -19
N#Cc1cccc(Cn2nnc(-c3ccccc3)n2)c1 | 6% | 13* | 21 | x | -5
Cc1ccc(NC(=O)c2ccsc2)cc1NS(C)(=O)=O | -15% | 7 | -1 | -20% | x
